Source: PubChem (Broad Institute)
MITF TRPM1 HTS = increases MITF-driven TRPM1 promoter luciferase signal; SK-MEL-5 TRPM1-promoter luciferase, 24 h; % of positive control, neutral wells = 0; activation, % at 12.5 µM; actives 0.75% (n = 300,000); AID 588334;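 active means mean activation of at least 80% with every replicate also reaching 80%; inconclusive means mean reaches 80% but some replicate falls short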;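 further: 0% = neutral control wells and 100% = parthenolide positive control wells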
esBAF inh = blocks esBAF chromatin remodeling in mouse ES cells | actives 2% (n = 350,000) | reporter increase, % at 12.5 µM | AID 602393 | Bmi1-luciferase knock-in reporter, 24 h; 100% = twice the neutral-well signal; in the data active means activation above about 40%; inconclusive means no clear call, values can overlap the other calls;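 further: 0% = median of the plate's neutral control wells and 100% = double that signal; a rise in the Bmi1 reporter signal indicates esBAF inhibition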
Statin myotox sup = protects C2C12 myotubes from simvastatin toxicity. actives 0.78% (n = 330,000). ATP luminescence, 48 h; scaled: DMSO 0, geranylgeraniol control 100. rescue of ATP level, % at 7.49 µM;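 active means mean ATP rescue above about 67%, or every replicate alone reaching that limit, limit read from the data, passing the limit was not always enough; inconclusive means no clear call, values can overlap the other calls; inactive means mean under the limit and some replicate under it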;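 further: myotubes were challenged with 10 µM simvastatin during compound exposure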
Wnt act = Wnt/beta-catenin pathway activation. activation, % at 9.35 µM. actives 1.2% (n = 300,000). Wnt/beta-catenin reporter cell assay, activator, plate reader; in the data active means activation above about 30%, passing the limit was not always enough; inconclusive means no clear call, values can overlap the other calls;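 further: 0% = neutral control wells and 100% = positive control wells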
Rtt109 HAT inh = inhibitors of Candida albicans Rtt109/Vps75 histone acetyltransferase; Q5AAJ8; purified Rtt109/Vps75, ThioGlo CoA-SH fluorescence, 4 h; inhibition, % at 34.9 µM; actives 0.16% (n = 330,000); AID 540336;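 active means inhibition of at least 50% in every replicate; inconclusive means best replicate reaches 50% inhibition but some replicates fall short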
Target sequence (Q5AAJ8 whole entry, looked up): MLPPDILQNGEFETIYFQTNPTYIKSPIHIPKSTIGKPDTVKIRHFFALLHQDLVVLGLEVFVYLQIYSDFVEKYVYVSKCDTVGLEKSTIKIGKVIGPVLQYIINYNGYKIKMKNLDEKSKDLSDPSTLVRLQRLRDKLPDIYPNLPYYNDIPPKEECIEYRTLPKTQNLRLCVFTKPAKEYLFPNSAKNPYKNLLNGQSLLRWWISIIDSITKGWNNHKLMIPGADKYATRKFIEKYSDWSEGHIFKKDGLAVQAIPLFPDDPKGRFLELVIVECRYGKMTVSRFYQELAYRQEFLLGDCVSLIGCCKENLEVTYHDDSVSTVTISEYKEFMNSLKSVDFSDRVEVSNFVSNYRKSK
* = called active by the depositor; u = inconclusive; x = not tested or not shown; ! = a repeat was not active. The list is not random: actives were taken first. Their share in the collection is about 3.1%.

SMILES	MITF TRPM1 HTS	esBAF inh	Statin myotox sup	Wnt act	Rtt109 HAT inh
O=C(Cc1ccc(Cl)cc1)NC1CCCCCC1	26	54*	7	3	-3
Cc1ccc(/C=C/C(=O)NCc2ccc(S(N)(=O)=O)cc2)o1	-11	x	x	1	72*
Fc1ccc(Cn2nnc(-c3ccc(CN4CCOCC4)cc3)n2)cc1	x	5	-3	-7	7
COc1cccc2sc3cc(C#Cc4ccccn4)ccc3c(=O)c12	101*	u	-18	13	17
CO[C@@H]1CN(C)C(=O)c2cc(NS(=O)(=O)c3cn(C)cn3)ccc2OC[C@@H](C)N(Cc2cccc(Cl)c2)C[C@H]1C	x	3	48	x	x
CC1CCCCN1C(=O)CSc1nnc(-c2cccs2)o1 (stereo not given)	u	18	-3	22	2
CCC(C)c1ccc(N(C(=O)c2ccco2)C(C(=O)NC2CCCC2)c2cccnc2)cc1 (stereo not given)	28	86*	10	5	0
CC1=NN(c2ccccc2)C(=O)C1=Cc1ccccc1	x	-5	2	1	x
CN(C)CCCNC(=O)C[C@@H]1CC[C@@H]2[C@H](COc3ccc(NC(=O)C4CCC4)cc3C(=O)N2C)O1	x	5	-1	x	x
C[C@@H]1CN([C@@H](C)CO)C(=O)c2cccc(NC(=O)C3CCCCC3)c2O[C@H]1CN(C)Cc1ccncc1	x	2	1	x	x
Cc1cc(=O)oc2cc(NC(=O)c3cccc(S(C)(=O)=O)c3)ccc12	93*	u	-13	7	-11
COc1ccc(NC(=O)N[C@H]2CC[C@@H](CCNC(=O)c3cc(Cl)cc(Cl)c3)O[C@@H]2CO)cc1	x	1	10	x	x
C[C@@H]1CN([C@@H](C)CO)C(=O)c2cc(NC(=O)Nc3ccc(F)cc3)ccc2O[C@@H]1CN(C)S(=O)(=O)c1cn(C)cn1	x	-2	-34	x	x
C[C@@H]1CN([C@@H](C)CO)C(=O)c2cc(C3=CCCCC3)cnc2O[C@H]1CN(C)S(C)(=O)=O	x	x	24	x	x
COc1ccc(C(=O)Nc2ccccc2C(=O)Nc2ccccc2)cc1	x	46*	-9	26	x
O=C(Nc1ccc(NC(=O)c2ccc(Cl)cc2Cl)cc1)c1cccs1	12	4	-25	0	8
Oc1cccc(Oc2ncc(C(F)(F)F)cc2Cl)c1	15	x	x	64*	6
C[C@@H]1CN([C@H](C)CO)S(=O)(=O)c2ccc(C#Cc3ccc(F)cc3)cc2O[C@@H]1CN(C)S(=O)(=O)c1ccc(F)cc1	x	-4	8	x	x
COc1ccc(C(=Cc2ccccc2[N+](=O)[O-])C(=O)O)cc1	18	14	-6	49*	0
CC(=O)c1c(C)nc(-c2ccccc2)nc1N	17	8	-6	0	-2
COc1ccc(NC(=O)Nc2ccc3c(c2)C(=O)N([C@@H](C)CO)C[C@@H](C)[C@H](CN(C)S(=O)(=O)c2ccccc2)OCCCC[C@@H](C)O3)cc1	x	13	x	x	x
O=C(CCNC(=O)c1ccc(Cl)cc1)NC1CCCCCC1	10	26	-1	38*	7
Cc1ccccc1S(=O)(=O)N1C[C@@H]2[C@H](c3ccccc31)[C@@H](CO)N2C(=O)CC1CC1	x	-6	0	x	x
N/C(=N\OC(=O)c1cccs1)c1cccc([N+](=O)[O-])c1	45	75*	62	13	1
O=C(NCc1ccccc1)c1ccc2c(=O)n3c(nc2c1)CCCCC3	1	3	-1	-6	2
SMILES	MITF TRPM1 HTS	esBAF inh	Statin myotox sup	Wnt act	Rtt109 HAT inh
CC(=O)c1ccc(OCc2cc(C(=O)N3CCOCC3)no2)cc1	65	61*	23	16	-8
COc1cccc2cc(C(=O)N3CCc4ccccc4C3)c(=O)oc12	49	78*	-16	x	-4
Cn1c(=O)n(C)c2cc(/C=C3/SC(=O)N(CC(=O)N4CCOCC4)C3=O)ccc21	6	x	x	x	9
C/C(=N\NC(N)=S)c1cc(-c2ccccc2)c(-c2ccccc2)s1	x	-7	108*	-5	-16
CN(C)CCCNC(=O)C[C@@H]1C=C[C@H](NC(=O)Cc2cccnc2)[C@@H](CO)O1	x	1	3	x	x
CO[C@@H]1CN(C)C(=O)c2ccc(NC(C)=O)cc2OC[C@@H](C)N(S(=O)(=O)c2cn(C)cn2)C[C@@H]1C	x	-4	-16	x	x
O=C(O)c1ccc(-c2nc(-c3ccc(Cl)cc3Cl)cs2)cc1	u	60*	-55	4	x
CC(C)NC(=O)Nc1ccc2c(c1)CC(=O)N([C@@H](C)CO)C[C@@H](C)[C@H](CN(C)Cc1ccncc1)O2	x	-1	-10	x	x
CCOC(=O)c1ccc2nc(NC(=O)C(C)C)sc2c1	x	37	-8	u	0
CN1CCN(c2ccc(-c3ccnn3C(=O)Nc3ccccc3)cc2)CC1	49	x	x	44*	-10
CSc1ccccc1NC(=O)c1cc(-c2ccco2)on1	25	28	13	10	7
CCCC[n+]1c(C)sc2ccc(C)cc21	0	x	x	x	4
CCOC(=O)C1=NN(C(=O)Cc2ccccc2)C(O)(c2ccc(Cl)cc2)C1 (stereo not given)	6	-1	139*	-2	9
N#CCCN1CCN(Cn2c3ccccc3c3ccccc32)CC1	15	2	114*	x	8
Cc1ccc(C(=O)Nc2ccccc2C(=O)NC(C(=O)O)C(C)C)cc1 (stereo not given)	25	31*!	64	5	2
COc1cccc(NC(=O)C[C@H]2CC[C@H]3[C@H](COc4ccc(NC(=O)C5CCOCC5)cc4C(=O)N3C)O2)c1	x	6	15	x	x
C[C@@H]1CN([C@H](C)CO)C(=O)Cc2cc(NC(=O)Nc3ccccc3)ccc2O[C@@H]1CN(C)Cc1ccccc1	x	5	-52	x	x
Cc1ccc(/C=C2\CCC(C3CCCC3)C2=O)cc1 (stereo not given)	16	x	x	13	-2
COc1cc2c(cc1OC)CN(c1ccc(C(F)(F)F)cn1)CC2	37	41*	-23	4	-4
O=C(Nc1ccc(F)c(Cl)c1)c1ccccc1NC(=O)C1CCCCC1C(=O)O (stereo not given)	x	66*	8	4	-2
O=C(C[C@H]1CC[C@@H]2[C@H](COC[C@H](O)CN2C(=O)c2cc(Cl)cc(Cl)c2)O1)N1CCc2ccccc2C1	x	-2	12	x	x
Cc1c(Cl)cccc1NC(=O)CCCN1C(=O)c2cccnc2C1=O	8	5	4	34*	1
COc1cc2ccccc2cc1C(=O)Nc1ccc(C)cn1	35	u	-35	35*	2
COc1ccc(N=CC2=C(O)c3ccccc3C2=O)cc1	-32	x	x	-13	-3
C[C@H](CO)N1C[C@H](C)[C@@H](CN(C)C(=O)C2CCCCC2)OCCCC[C@H](C)Oc2ccc(NC(=O)Nc3ccc4c(c3)OCO4)cc2C1=O	x	4	x	x	x
CC1CCCCC1Nc1nc2ccc(Cl)cc2n2cnnc12 (stereo not given)	5	-6	98*	0	7
CN(C)S(=O)(=O)c1cc(NC(=O)[C@H](Cc2ccccc2)N2C(=O)c3ccccc3C2=O)ccc1Cl	-5	x	x	31*	-17
